Screens: PubChem, several laboratories
PG9 binder – binders of HIV-1 gp120 antibody PG9, primary screen, biochemical, TR-FRET. TR-FRET gp120-PG9 antibody binding. inhibition, % at 6.7 µM. hit rate 0.43% among 360,000. AID 624416, 2012; in the data active = inhibition above about 8.5%
ABCB6 inh MLPCN – ABCB6 transporter inhibitors, primary screen, K562-ABCB6 cells, flow cytometry, MLPCN library. K562-ABCB6 porphyrin accumulation, 1 h; stronger effect = lower value. fluorescence ratio to DMSO, % at 10 µM. hit rate 0.19% among 360,000;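 active = fluorescence ratio to DMSO below 75%, the collection mean minus 3 SD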;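 also: signal is porphyrin accumulated inside mitochondria; 100% equals median channel fluorescence of DMSO control wells; lower ratio means ABCB6 inhibition with less porphyrin fluorescence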
rCAG binder – binders of r(CAG) RNA repeats, primary screen, biochemical, fluorescence | AID 651821, 2012 | r(CAG) RNA repeat, TO-PRO-1 dye displacement fluorescence | inhibition, % at 3 µM | hit rate 1.3% among 370,000;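 active = inhibition above the plate cutoff, the mean of all test compounds on that plate plus 3 SD, cut at about 35% in these data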;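 also: 0% = DMSO alone and 100% = 100 µM mitoxantrone as full dye displacement; higher means more dye released from RNA so lower well fluorescence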
Exocytosis inh – LAMP-1 surface exposure blockers, TALL-104 cells – cell-based, flow cytometry, MLPCN library, primary screen | inhibition, % at 10 µM | hit rate 0.66% among 360,000 | AID 651702, 2012 | TALL-104 LAMP-1 surface exposure; cells stimulated with thapsigargin and PMA;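 active = inhibition above about 55%, limit read from the data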
Numbers without * were called inactive; i = inactive; x = not tested or not shown. An excerpt weighted towards active compounds, which were near 2.5% of everything screened.

SMILES | PG9 binder | ABCB6 inh MLPCN | rCAG binder | Exocytosis inh
COc1ccc(-c2cc(C(F)(F)F)n3ncc(C(=O)NCC4CCCO4)c3n2)cc1OC (configuration not stated) | 0 | 64* | 2 | -2
CC(C)(C)C(=O)OC12CCCN(C1)/C(=C/c1cccc(Cl)c1)C2 (configuration not stated) | x | x | -2 | x
Cc1[nH]c2ccccc2c1CC(=O)Nc1ccc(Nc2cccnc2)c(-c2ccc(OC(F)(F)F)cc2)c1 | -1 | x | 11 | x
CCCCCCCCNC(=S)NCCN1CCCCC1 | -1 | 91 | -2 | -1
CCN1CCN(c2cc(C)c3cc(NC(=S)N4CCN(c5ccccc5)CC4)ccc3n2)CC1 | -1 | 96 | -3 | 56*
Cc1nc2c(C(=O)NCc3ccc(F)cc3)c[nH]n2c(=O)c1Cl | -2 | 100 | 46* | 0
CCOC(=O)c1sc(NC(=O)CCN2C(=O)c3ccccc3C2=O)c(C(=O)OCC)c1C | 4 | 97 | 4 | 0
Cc1nccn1-c1cc(C(C)(C)C)nc2c(-c3ccccc3)cnn12 | -3 | 102 | -5 | -4
CCCCOc1ccc(C(=O)NC2CCCCN(Cc3ccc(C)cc3)C2=O)cc1 (configuration not stated) | x | x | 4 | x
COc1ccc(NC(=O)/C(Cl)=C(/Cl)S(=O)(=O)Cc2ccc(C)cc2)cn1 | x | 89 | x | 97*
CCc1ccc(CCNC(=O)OC2CC3CC2[C@H]2CCCCN2[C@H]3Cc2ccccc2)cc1 (some centres not stated) | x | x | 3 | x
O=[N+]([O-])c1ccc(N=Nc2ncc[nH]2)cc1 | -4 | 324 | -1 | 79*
Cc1ccc(C2=NC(C)(C)N=C2SCC(=O)Nc2ccc(Cl)cc2)cc1 | -1 | 66* | -2 | 0
O=c1/c(=C/c2ccc(O)c([N+](=O)[O-])c2)sc2nc3ccccc3n12 | -2 | 98 | 3 | 70*
Cc1onc(-c2ccccc2)c1C(=O)NNC(=S)NC(=O)/C=C/c1ccccc1 | -1 | 74* | 12 | -4
O=[N+]([O-])c1cnc(Sc2ccncn2)s1 | -4 | 103 | -1 | 61*
CCCc1[nH]n(-c2ccc([N+](=O)[O-])cc2)c(=O)c1C=NCCc1c[nH]c2ccccc12 | 3 | 99 | 9 | 90*
Nc1ccc(O)cc1C(=O)OCC(=O)c1ccc(C2CCCCC2)cc1 | -4 | 104 | 51* | -4
COc1cc(/C=C2/CC/C(=C/c3ccc(O)c(OC)c3)C2=O)ccc1O | -2 | 172 | 26 | 86*
COc1ccc(C(C(=O)NCc2ccccc2)N(Cc2ccco2)C(=O)c2snc(C(N)=O)c2N)cc1OC (configuration not stated) | -1 | 100 | 4 | 56*
CC(Oc1ccc(-c2ccccc2)cc1)C(=O)N/N=C/c1cccnc1 (configuration not stated) | 2 | 90 | -2 | 56*
CC1(C)CC1C(=O)Nc1ccc([N+](=O)[O-])cc1Br (configuration not stated) | 1 | 100 | 2 | 0
Cc1ccc(C(=O)Nc2nnc(S(=O)(=O)Nc3ccccc3C)s2)cc1C | 0 | 98 | 45* | -2
O=C(NC(=S)NCCC1=CCCCC1)c1cncc(Br)c1 | -1 | 96 | -5 | 0
O=C(NC(=S)Nc1ccc(S(=O)(=O)Nc2nccs2)cc1)c1cccnc1 | -1 | 96 | 7 | 3
SMILES | PG9 binder | ABCB6 inh MLPCN | rCAG binder | Exocytosis inh
C/C=C(/C)C(=O)O[C@@H]1[C@H](OC(C)=O)c2c(ccc3ccc(=O)oc23)OC1(C)C | 0 | 95 | -8 | 61*
COCCCN(C(=O)Cc1ccc(S(=O)(=O)N2CCOCC2)s1)c1c(N)n(Cc2ccccc2)c(=O)[nH]c1=O | 1 | 98 | 9 | 0
Nc1ccc(S(=O)(=O)C(F)(F)F)cc1N | 1 | 106 | 4 | 0
CCc1c(C)nc2nc(SCc3ccccc3Cl)[nH]n2c1=O | 1 | 61* | 9 | -1
C=CCn1c(SCC(=O)N2CCN(c3ccccc3)CC2)nc2c([nH]c3ccccc32)c1=O | -3 | 105 | 2 | 0
COc1ccc(S(=O)(=O)N2CCCC(N(C)CCc3ccccc3)C2)cc1OC (configuration not stated) | 0 | 101 | 2 | 6
COc1cc(N=Nc2ccc(Br)cc2)cc(C=O)c1O | -1 | 104 | 6 | 105*
Cc1ccc(S(=O)(=O)Nc2nc3ccccc3nc2NCC2CCCO2)cc1C (configuration not stated) | -1 | 98 | 42* | 0
CCOC(=O)C1=NN(C(=O)Nc2ccc(OC)cc2)C2C(=O)N(c3cccc(C(F)(F)F)c3)C(=O)C12 (configuration not stated) | 0 | 120 | 54* | -7
CC1(C(=O)NS(=O)(=O)c2cccc(OC(F)F)c2)CCN1C(=O)c1ccco1 (configuration not stated) | 1 | 102 | 3 | -2
CCC(=O)OCCNc1cc(Sc2nc3ccccc3s2)c2nonc2c1[N+](=O)[O-] | -2 | 98 | 11 | 103*
CCC(=O)Nc1cccc(-c2cc3ccccc3oc2=O)c1 | 1 | 98 | 3 | -3
N/C(=N\N=C/c1ccc(Br)cc1)N/N=C\c1ccc(Br)cc1 | 0 | 94 | 8 | 63*
Cc1nnc(N/N=C/c2ccc(Br)cc2)n1N | -4 | 100 | 1 | 78*
COc1ccc2nc(NC(=O)c3ccccc3C(=O)O)sc2c1 | 0 | 94 | 2 | 0
Cc1nn(C(C)C(=O)NCc2ccccc2Cl)c(=O)c2c1sc1ccccc12 (configuration not stated) | 1 | 99 | -5 | 82*
Cc1noc(NS(=O)(=O)c2ccc(NC(=O)c3cc(F)c(F)c(F)c3F)cc2)c1C | 0 | 102 | 18 | 0
N=c1n(CC(=O)c2ccc([N+](=O)[O-])cc2)c2ccccc2n1Cc1ccccc1 | -2 | 105 | 5 | 76*
O=C(COc1ccc2c3c(c(=O)oc2c1)CCCC3)NC(Cc1ccc(Cl)cc1)C(=O)O (configuration not stated) | 0 | 101 | 38* | -5
N#Cc1c(-c2ccccc2)nc(SCC(=O)Nc2ccccc2)[nH]c1=O | 4 | 89 | 29 | -2
Cc1ccc(/C=C/C(=O)NCCc2cccc(Cl)c2)o1 | -1 | 99 | 0 | 64*
NS(=O)(=O)c1ccc(CCn2c(=S)[nH]c3ccc(F)cc3c2=O)cc1 | 37* | 100 | 7 | 5
CC(=O)Oc1oc(-c2ccccc2)nc1C=Nc1ccc(N(C)C)cc1 | -2 | 98 | -2 | 94*
CCOC(=O)C[n+]1c(C)sc2ccc(OC)cc21 | x | 94 | x | 75*
